Values joined by “and” are separate entries in the source; they are usually repeats but may differ in a detail not shown here. Equal entries are not always repeated. Records with an inconclusive call do not appear. Unmarked numbers belong to inactive results. Active and inactive are the calls of the source. The call rests on the fitted dose curve.
Test: qHTS assay for small molecule agonists of the antioxidant response element (ARE) signaling pathway - cell viability counter screen (AID 743203); further: nearly all actives have a fitted effect of over 55% in size
Conditions: ARE-bla HepG2 viability, CellTiter-Glo luminescence, 16 h; series mostly up to 73.3 µM; viability change, negative = cytotoxic: at the top concentration
Excerpt: National Center for Advancing Translational Sciences [NCATS]
NIH Chemical Genomics Center [NCGC]
U.S. Environmental Protection Agency [EPA]
National Institutes of Environmental Health Sciences [NIEHS]
National Toxicology Program [NTP]
U.S. Food and Drug Administration [FDA]
Oxidative stress has been implicated in the pathogenesis of a variety of diseases ranging from cancer to neurodegeneration. The antioxidant response element (ARE) signaling pathway plays an important role in the amelioration of oxidative stress. The CellSensor ARE-bla HepG2 cell line (Invitrogen) can be used for analyzing the Nrf2/antioxidant response signaling pathway. Nrf2 (NF-E2-related factor 2) and Nrf1 are transcription factors that bind to AREs and activate these genes. The CellSensor ARE-bla Hep G2 cell line contains a beta-lactamase reporter gene under control of the Antioxidant Response Element (ARE) stably integrated into HepG2 cells. The activation of the report gene under culture conditions can be detected by fluorescence intensity. This cell line has been used to screen the Tox21 10K compound library to identify agonists that induce oxidative stress. The cytotoxicity of the Tox21 compound library against the ARE-bla cell line was tested in parallel by measuring the cell viability using CellTiter-Glo assay (Promega, Madison, WI) in the same wells.
Tox21 Assay Protocol Summary:
ARE-bla HepG2 cells were dispensed at 2,000 cells/5 ul/well in 1536-well white wall/solid bottom plates using a Multidrop Combi (ThermoFisher Scientific, Waltham, MA) dispenser. After the assay plates were incubated at 37C/5% CO2 for 5 hrs, 23 nL of compounds dissolved in DMSO, positive controls or DMSO only was transferred to the assay plate by a pintool work station (Kalypsys, San Diego, CA). The plates were incubated at 37C/5% CO2 for 16 hrs, followed by addition of 4 ul/well of CellTiter-Glo reagent into the assay plates using a Flying Reagent Dispenser (Aurora Discovery, San Diego, CA). After 30 min incubation at room temperature, the luminescence intensity in the assay plates was measured using a ViewLux (PerkinElmer, Shelton, CT) plate reader.
On the % scale 0 is the no-effect control and ±100 the full control effect; potency means the concentration at half of the fitted maximal effect.

| Structure (SMILES) | viability change, negative = cytotoxic | Potency |
| --- | --- | --- |
| C[C@]12CC[C@H]3[C@@H](CCC4=CC(=O)CC[C@@]43C)[C@@H]1CC[C@@H]2O | -1.88% |  |
| CC(C)CC(C)N (stereo not given) | 2.1% |  |
| CCCN(CC)CC1COC2(CCC(C(C)(C)C)CC2)O1 (stereo not given) | -9.55% |  |
| [Cd+2].[Cl-].[Cl-] |  | 692 nM (active) and 545 nM (active) |
| O=C1NCN(c2ccccc2)C12CCN(CC1COc3ccccc3O1)CC2 (stereo not given) | -4.94% |  |
| Cc1c(Cl)c(=O)oc2cc(OP(=O)(OCCCl)OCCCl)ccc12 | 8.77% |  |
| COC12CC[C@@]3(C[C@@H]1C(C)(O)C(C)(C)C)[C@H]1Cc4ccc(O)c5c4[C@@]3(CCN1CC1CC1)[C@H]2O5 (stereo not given in full) |  | 68.1 µM (active) |
| Cn1cc(C2=C(c3cn(C4CCN(Cc5ccccn5)CC4)c4ccccc34)C(=O)NC2=O)c2ccccc21 | -20.8% |  |
| CC(=O)[O-].CC(=O)[O-].[Hg+2] |  | 1.22 µM (active) |
| CCN(CC)c1c([N+](=O)[O-])cc(C(F)(F)F)c(N)c1[N+](=O)[O-] | -0.363% |  |
| ClC1=C(Cl)C2(Cl)C3C(Cl)C=CC3C1(Cl)C2(Cl)Cl (stereo not given) |  | 61.1 µM (active) |
| CC(C)OS(C)(=O)=O | 0.597% [at 94.8 µM] |  |
| CCCCOCN(C(=O)CCl)c1c(CC)cccc1CC |  | 48.6 µM (active) |
| FC(Cl)(Cl)Cl | -13.4% |  |
| CC(=O)C(Cl)(Cl)Cl |  | 0.743 µM (active) |
| CCCN(CCC)CCc1c[nH]c2ccccc12 | -0.0475% |  |
| C=CCC1=C(C)C(OC(=O)C2C(C=C(C)C)C2(C)C)CC1=O (stereo not given) |  | 51.5 µM (active) |
| CC(=O)c1cc(C(C)(C)C)cc2c1CCC2(C)C | -26.3% |  |
| CC(C)Oc1cccc(NC(=O)c2ccccc2C(F)(F)F)c1 | 19.7% |  |
| c1ccc2c(c1)[nH]c1cnccc12 | -3.6% |  |

| Structure (SMILES) | viability change, negative = cytotoxic | Potency |
| --- | --- | --- |
| COc1ccc(/C(=C/C(=O)N2CCOCC2)c2ccc(Cl)cc2)cc1OC | 0.184% |  |
| C=CC(=O)OCC(COC(=O)C=C)(COC(=O)C=C)COC(=O)C=C |  | 43.3 µM (active) |
| c1ccc2c(c1)OCC(C1=NCCN1)O2 (stereo not given) | 15.8% |  |
| Cc1ccc(OP(=O)(Oc2ccccc2)Oc2ccccc2)cc1 | -1.63% [at 94.8 µM] |  |
| CC1(C)C(/C=C(\Cl)C(F)(F)F)C1C(=O)OC(C#N)c1cccc(Oc2ccccc2)c1 (stereo not given) | -15.8% [at 94.8 µM] |  |
| CC(C)(O)c1cnn2c(-c3ccc(F)c(-c4c(F)cccc4C#N)c3)cnc2n1 | 2.4% |  |
| CCOC(=O)OC1=C(c2cc(C)ccc2C)C(=O)NC12CCC(OC)CC2 (stereo not given) | -25.6% |  |
| O=C(O)COc1nc(Cl)c(Cl)cc1Cl | 20.7% [at 94.8 µM] |  |
| N#CNC#N | 3.75% [at 94.8 µM] |  |
| Clc1ccc(C(Cl)(Cl)Cl)c(Cl)c1 | -0.955% [at 94.8 µM] |  |
| COc1cc(C=O)cc2c1[C@H](COC(N)=O)[C@]1(OC(C)=O)ON2C[C@H]2[C@@H]1N2C(C)=O |  | 0.154 µM (active) |
| O=CC(Br)(Br)Br |  | 54.3 µM (active) |
| CC[C@H]1C[C@@H]2C[C@H]3c4[nH]c5ccc(OC)cc5c4CCN(C2)[C@@H]13 | -3.59% |  |
| CCOC(=O)CC(=O)CCl | -7.12% |  |
| BrC(Br)Br | 3.21% |  |
| CCC[CH2][Sn]([CH2]CCC)([CH2]CCC)[O]C(=O)c1ccccc1 |  | 0.273 µM (active) |
| CCCCCCCCCC[N+](C)(C)CCCCCCCCCC |  | 43.3 µM (active) |
| COc1ccc(OC)c(CC(C)N)c1 (stereo not given) | 4.61% [at 94.8 µM] |  |
| [CH3][Hg][Cl] |  | 8.61 µM (active) |
| CCCOCC(=Nc1ccc(Cl)cc1C(F)(F)F)n1ccnc1 |  | 13.7 µM (active) |
